High-throughput results from PubChem.
Most compounds without a hit are left out; they make up all but 2.2% or so of the library.
CSC inhib: cancer stem cell inhibition; cancer stem cell-like cells viability, luminescence; inhibition, % at 7.5 µM; 300,000 compounds, 1.1% hits; AID 2717; in the data active = inhibition above about 75%; inconclusive = no clear call, values can overlap the other calls; tested in HMLE shEcad cells
Shn3 inh set2: Schnurri-3 reporter inhibition in Clone20 osteoblasts | Clone20 osteoblast Shn3 3'UTR firefly luciferase, 24 h | inhibition, % at 12.5 µM | 360,000 compounds, 0.52% hits | AID 588674;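 active = mean inhibition of at least 75% with every replicate also reaching 75%; inconclusive = mean inhibition at least 75% but some replicate below; inactive = mean inhibition below 75%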;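 also: 0% = median of neutral control wells and 100% = pilot-screen positive control compound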
PfHsp90 yeast 2: growth inhibition of yeast expressing Plasmodium Hsp90 | S. cerevisiae expressing PfHsp90, BacTiter-Glo ATP, 48 h; yeast lacking PDR1 and PDR3 efflux regulators | inhibition, % at 9.4 µM | 310,000 compounds, 0.32% hits;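 active = every replicate shows inhibition above about 80%, whatever the replicate mean, limit read from the data; inconclusive = mean inhibition reaches the set limit but some replicate falls short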;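 also: 0% = DMSO neutral controls and 100% = 20 µM radicicol positive controls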
Calb FLC: C. albicans growth modulation with fluconazole; C. albicans CaCi-2 (fluconazole-resistant clinical isolate) + fluconazole, Alamar Blue growth, 48 h; growth inhibition, % (test concentration not listed); 300,000 compounds, 0.57% hits;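 active = growth inhibition above about 58% in most replicates, limit read from the data, passing the limit was not always enough; inconclusive = exactly half the replicates above a set limit; inactive = most replicates below a set limit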;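 also: all wells also contain fluconazole at 8 µg/ml as a sub-toxic cotreatment; 0% = median of DMSO wells and 100% = median of geldanamycin control wells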
Beta apoptosis: blocks beta cell apoptosis | INS-1E cytokine-induced death, ATP luminescence, 48 h; percent of positive-control rescue, neutral wells zero | 300,000 compounds, 0.8% hits | protection from apoptosis, % (concentration not given with the values);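 active = Every replicate reaches about 75%, or at least half do and their mean reaches it too, limit read from the data; inconclusive = At least half of replicates reach the limit but their mean does not; inactive = Under half of replicates reach the limit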;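 also: 0% = cytokine-treated negative control wells and 100% = positive control rescue; higher means more ATP so stronger rescue from cytokine killing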
An asterisk follows results filed as active; ? = inconclusive; · = no result given.

SMILES | CSC inhib | Shn3 inh set2 | PfHsp90 yeast 2 | Calb FLC | Beta apoptosis
CC(C)C1Cc2ccccc2-c2[nH]c(=S)[nH]c(=O)c21 (stereo not given) | -8.5 | 11.3 | · | 55.8 | -10.7
O=c1cc(N2CCCCC2)c(-c2ccccc2)nn1Cc1ccc(F)cc1 | 40.1 | -4.5 | -74.4 | 4.3 | -0.3
Cc1nn(-c2ccc(Cl)cc2)c(Cl)c1/C=N/NC(=O)c1ccc(NS(=O)(=O)c2cccs2)cc1 | 31.9 | 19.3 | -15.0 | 5.3 | 11.1
COc1ccc(-c2cc(C(F)(F)F)nc(S(=O)(=O)CCCC(=O)Nc3cc(C)on3)n2)cc1OC | · | 55.0 | -7.2 | 23.2 | ·
CC1CC(C)(C)CC2(C1)NC(=O)N(CC(=O)N1CCN(Cc3ccc(C#N)cc3)CC1)C2=O (stereo not given) | · | 85.8* | 8.0 | · | ·
COc1cccc2c(SCC(=O)N/N=C/c3ccc(O)c(O)c3)cc(C)nc12 | 21.6 | 9.2 | 4.0 | 92.3* | 3.8
O=C(Nc1ccccc1)c1ccc(Br)c(S(=O)(=O)Nc2ccccn2)c1 | -10.0 | -9.5 | 2.0 | 10.1 | -4.5
CCCCCCCSc1nc(N)cc(=O)[nH]1 | 9.4 | 13.6 | 1.2 | 103.3* | -10.0
COc1ccccc1C(c1nnnn1Cc1ccccc1)N1CCN(C2CCCC2)CC1 (stereo not given) | -3.8 | 8.7 | 25.8 | -4.0 | -0.6
COc1ccccc1-c1cc(C(F)(F)F)nc(S(=O)(=O)CCCC(=O)NC(C)C)n1 | 28.7 | 32.8 | -17.7 | 9.5 | 10.6
S=C1N(c2ccccc2)C(c2ccc(Br)cc2)N2CCCN12 (stereo not given) | 3.2 | -5.1 | -13.3 | -22.7 | -0.9
Cc1ccc(C(=O)Sc2cccccc2=O)cc1 | 27.9 | 95.6* | 104.0* | -3.4 | 34.0
Cc1c(/C=N/Nc2nc3ccccc3[nH]2)c2ccccc2n1C | 35.5 | 84.1 | 4.0 | 6.2 | 117.0*
Cc1c(C(=O)NCCSCc2cccc(C(F)(F)F)c2)cnn1-c1ccc(Cl)cc1 | -3.2 | 1.1 | 84.0* | -2.8 | -2.2
COc1ccc(OC)c(NC(=O)Nc2ccc(O)c3ccccc23)c1 | 2.5 | 16.4 | 107.6* | 2.1 | -1.0
N#CC(c1ccc(O)cc1)N1CCN(C(C#N)c2ccc(O)cc2)CC1 (stereo not given) | · | 15.3 | -27.9 | · | ·
CCC(C(=O)Nc1ccc2c(c1)OCCO2)n1c(=O)[nH]c2ccccc2c1=O (stereo not given) | 5.0 | 26.8 | -3.1 | -5.8 | -4.2
S=C(Nc1ccccc1)N1N=C(c2cccs2)CC1c1cccs1 (stereo not given) | -13.9 | 2.8 | -12.9 | -36.6 | 3.8
CCn1c(=O)c2[nH]c(SC)nc2n(CC)c1=O | · | 2.1 | · | · | ·
COc1cccc(Nc2nc(NCC3CCCO3)c3ccccc3n2)c1 (stereo not given) | 21.0 | 87.7* | -5.1 | 48.4 | 42.4
Cc1ccc(S(=O)(=O)Nc2ccc3cc([N+](=O)[O-])ccc3c2[N+](=O)[O-])cc1 | · | 12.0 | 110.8* | · | ·
CCCC(=O)NC(=S)NNC(=O)c1ccc([N+](=O)[O-])cc1 | -9.9 | 11.8 | 9.7 | 75.7* | -0.4
COc1ccc(-c2ccc(=O)n(CC(=O)Nc3cccc(O)c3)n2)cc1OC | -6.7 | 7.1 | 3.9 | 110.5* | -11.2
O=C(N/N=C/c1ccc([N+](=O)[O-])o1)c1cc(-c2ccc(-c3ccccc3)cc2)nc2ccccc12 | 77.7* | 27.7 | 4.1 | -14.2 | 24.2
CN(Cc1ccccc1)CC(O)COc1ccc(CNCCc2cccnc2)cc1 (stereo not given) | 0.5 | -16.2 | 8.3 | -0.7 | 2.9
SMILES | CSC inhib | Shn3 inh set2 | PfHsp90 yeast 2 | Calb FLC | Beta apoptosis
Cc1[nH]c2ccccc2c1C(=O)COC(=O)c1ccc2c(=O)n3c(nc2c1)CCC3 | 2.1 | -1.0 | -40.2 | 26.0 | -0.1
CC(=O)Nc1cccc(OCC(O)Cn2c(C)nc3ccccc32)c1 (stereo not given) | -12.0 | 4.4 | 9.4 | 0.2 | -3.2
Cc1cc([N+](=O)[O-])nn1Cc1ccc(C(=O)N/N=C/c2ccc(O)cc2O)cc1 | 117.2* | 60.1 | 20.8 | 20.5 | 97.7*
NCCNc1ccc(C(=O)N2c3ccccc3Sc3ccccc32)cc1[N+](=O)[O-] | 91.8* | 6.6 | 10.6 | 4.3 | 23.6
CCN(CC)c1ccc2nc3ccc(N)cc3[n+](-c3ccccc3)c2c1 | · | 90.3* | 59.4 | · | ·
COC(=O)c1ccccc1C(=O)N1CCC(CCC(=O)NC2CC2)CC1 | -2.0 | -9.9 | 22.1 | -2.2 | -0.8
Brc1ccc(N/N=C(/N=Nc2nn[nH]n2)c2ccccc2)cc1 | -10.3 | 69.9 | 13.6 | 123.6* | 95.5*
COc1ccc2[nH]c3c(c2c1)CCNC3=O | -23.2 | 12.4 | -4.8 | -2.3 | -9.5
CCCC(NC(=O)C(C)NC(=O)CO/N=C1\C=C2CCC3C4CCC(C(C)=O)[C@@]4(C)CCC3[C@@]2(C)CC1)C(=O)O (stereo not given in full) | -0.3 | 5.9 | -39.0 | -3.4 | 1.7
Cc1ccc(OCCNC(=O)c2ccccc2SCC(=O)N2CCCC2)cc1 | -3.8 | 7.7 | 11.0 | 0.4 | -5.0
COc1ccccc1NC1CCCCC1NS(=O)(=O)c1ccccc1 (stereo not given) | 17.8 | -3.0 | -21.7 | 11.5 | 0.4
NC1=NC[C@@H](Cc2ccc(O)cc2)N1CCc1cccc2ccccc12 | 8.9 | 6.2 | 2.4 | -11.3 | -0.5
CCCCCCC(=O)N1C/C=C\C(c2ccc(OC)cc2)N(Cc2ccc(F)cc2)C(=O)[C@H]1Cc1ccccc1 (stereo not given in full) | 35.4 | · | · | 4.8 | 99.5*
CC1=CC2C(C(O)CC3(C)C2CC(C)C32OCOC23COCO3)C2(C)C/C(=C\O)C(=O)C=C12 (stereo not given) | · | 87.5* | 110.4* | · | ·
COc1ccc(-c2nc(-c3ccccn3)no2)cc1 | 87.6* | 87.9* | 85.9* | · | 89.1*
Cc1ccc(C(=O)N2N=C(c3ccc(Br)cc3)CC2c2ccccc2O)cc1 (stereo not given) | 112.1* | -10.8 | -15.9 | -3.2 | 78.1*
CNC[C@H](CC1CCCCC1)NC[C@H](CO)NCC1(c2ccccc2)CC1 | 17.0 | 1.2 | 2.3 | -26.5 | 6.2
c1ccc(-c2csc3ncnc(NCC4COc5ccccc5O4)c23)cc1 (stereo not given) | 50.5 | 77.2 | -4.2 | 15.6 | 127.1*
C[C@H](NC(=O)c1ncn2c1C(=O)N[C@@H](C)C2)C(=O)OC(C)(C)C | · | -1.0 | · | · | ·
Cc1cc(SCC(=O)N/N=C/c2ccc(O)cc2O)nc2ccccc12 | 133.0* | 91.8* | -5.1 | 8.4 | 36.8
Cc1cc(C)cc(NC(=O)Nc2ccc(NC(=O)c3ccccc3O)cc2)c1 | 92.0* | 13.3 | -19.9 | 2.4 | -6.8
Cc1cccc(/C=C/C(=O)c2cc(Br)ccc(=O)c2O)c1 | 102.9* | 4.8 | 72.3 | 99.6* | 38.0
C[C@@H]1CN([C@@H](C)CO)C(=O)c2cc(N(C)C)ccc2O[C@@H](C)CCCCO[C@@H]1CN(C)Cc1ccc2c(c1)OCO2 | · | 8.4 | · | · | ·
Cc1cc(-c2csc(NC(=O)c3cc4ccccc4o3)n2)c(C)n1C | 2.9 | -22.7 | 13.3 | -26.2 | -3.2
COc1cc(/C=C2/SC(=NCc3ccccc3)N(Cc3ccccc3)C2=O)ccc1O | 0.2 | -4.1 | -23.6 | -4.4 | -5.0
Nc1ncnc2c(C3OC(CO)C(O)C3O)c[nH]c12 (stereo not given) | · | 93.0* | 1.0 | · | ·
